# Mdm2 MdmX PPI – human Mdm2/MdmX binding inhibition; SaOS-2 split-luciferase Mdm2/MdmX complementation, luminescence; 330,000 tested, 3% active; O15151+Q00987; inhibition, % at 8 µM;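 active means inhibition of at least 50% at 8 µM in the primary screen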
# Target sequence (O15151 whole entry, looked up): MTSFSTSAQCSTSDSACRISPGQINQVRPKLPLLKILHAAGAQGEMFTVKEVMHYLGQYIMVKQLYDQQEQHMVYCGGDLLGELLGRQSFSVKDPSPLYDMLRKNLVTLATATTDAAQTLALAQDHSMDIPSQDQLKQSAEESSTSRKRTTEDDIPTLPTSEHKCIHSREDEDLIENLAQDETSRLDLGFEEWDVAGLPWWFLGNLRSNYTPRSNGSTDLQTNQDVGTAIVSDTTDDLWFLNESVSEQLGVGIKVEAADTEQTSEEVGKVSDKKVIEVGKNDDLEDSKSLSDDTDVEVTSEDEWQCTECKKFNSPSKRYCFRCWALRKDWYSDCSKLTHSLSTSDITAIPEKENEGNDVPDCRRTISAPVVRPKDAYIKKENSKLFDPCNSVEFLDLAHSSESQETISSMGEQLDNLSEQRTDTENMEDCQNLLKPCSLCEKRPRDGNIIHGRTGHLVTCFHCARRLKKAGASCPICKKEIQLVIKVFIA
# Target sequence (Q00987 whole entry, looked up): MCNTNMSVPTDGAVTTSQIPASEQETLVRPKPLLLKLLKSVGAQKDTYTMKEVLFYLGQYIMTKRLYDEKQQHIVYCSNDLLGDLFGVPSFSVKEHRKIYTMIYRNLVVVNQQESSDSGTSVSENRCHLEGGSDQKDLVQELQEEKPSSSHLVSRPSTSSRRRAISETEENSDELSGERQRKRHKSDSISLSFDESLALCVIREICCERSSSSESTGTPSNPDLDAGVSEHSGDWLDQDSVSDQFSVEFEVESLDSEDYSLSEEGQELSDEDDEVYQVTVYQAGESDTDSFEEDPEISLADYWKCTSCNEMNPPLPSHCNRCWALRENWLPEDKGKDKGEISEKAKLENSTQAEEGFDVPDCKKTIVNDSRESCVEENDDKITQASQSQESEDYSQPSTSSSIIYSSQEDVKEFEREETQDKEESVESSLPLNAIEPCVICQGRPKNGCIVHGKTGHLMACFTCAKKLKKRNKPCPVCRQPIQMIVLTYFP
# aSyn 5UTR inh – 5' untranslated region of α-synuclein, MLPCN primary screen. alpha-synuclein 5'UTR reporter, inhibitor activity. inhibition, % (tested at 7.5 µM). 300,000 tested, 0.82% active. AID 1813; in the data active means inhibition above about 60%; inconclusive means no clear call, values can overlap the other calls;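 further: H4 neuroglioblastoma cells stably carrying SNCA 5'UTR luciferase fusion; 0% = DMSO wells and 100% = positive control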
# CSC inhib – cancer stem cell inhibition; AID 2717; cancer stem cell-like cells viability, luminescence; 300,000 tested, 1.1% active; inhibition, % at 7.5 µM; in the data active means inhibition above about 75%; inconclusive means no clear call, values can overlap the other calls; tested in HMLE shEcad cells
# Bfl-1 A1 inh – inhibitors of the anti-apoptotic protein A1, read as caspase activation | MEF A1-2A-BIM cells, Caspase-Glo 3/7 luminescence, 3 h; percent of clofoctol response, vehicle zero | AID 2462 | caspase activation, % (test concentration not listed) | 330,000 tested, 0.066% active;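 active means over half of replicate activation scores above 10%, or exactly half above 10 with the replicate mean above 10; inconclusive means replicate mean below 10 yet half the replicates above 10; inactive means over half of replicates below 10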
# Beta cell apopt – blocks beta cell apoptosis; INS-1E cytokine-induced death, ATP luminescence, 48 h; percent of positive-control rescue, neutral wells zero; protection from apoptosis, % (no concentration beside the values); 300,000 tested, 0.8% active; AID 435005;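 active means Every replicate reaches about 75%, or at least half do and their mean reaches it too, limit read from the data; inconclusive means At least half of replicates reach the limit but their mean does not; inactive means Under half of replicates reach the limit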;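 further: 0% = cytokine-treated negative control wells and 100% = positive control rescue; higher means more ATP so stronger rescue from cytokine killing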
# Mdm2-MdmX conf – human Mdm2/MdmX binding inhibition, confirmed. AID 489028. shares compounds with Mdm2 MdmX PPI. 10,000 tested, 55% active. luminescent assay. inhibition, % at 8 µM; in the data active means inhibition above about 40%
# Full FLuc ctr – full-length luciferase inhibition in Mdm2/MdmX counter-screen. shares compounds with Mdm2 MdmX PPI. SaOS-2 full-length luciferase counterscreen, luminescence. inhibition, % at 8 µM. 6,200 tested, 77% active. AID 504607;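 active means mean inhibition at 8 µM reaching about 37%, which flags the compound as non-specific, limit read from the data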;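 further: p53-null SaOS-2 cells with luciferase driven by a doxycycline-inducible promoter; compound on cells about two nights before reading with doxycycline added after day one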
# Numbers without * were called inactive; ? = inconclusive; . = no result given. An excerpt weighted towards active compounds, which were near 4.1% of everything screened.
SMILES,Mdm2 MdmX PPI,aSyn 5UTR inh,CSC inhib,Bfl-1 A1 inh,Beta cell apopt,Mdm2-MdmX conf,Full FLuc ctr
COC(=O)Cc1c(C)c2ccc(OCC(=O)N(C)C3CCS(=O)(=O)C3)cc2oc1=O (stereo not given),-0.5,3.0,10.6,0.1,-0.1,.,.
Cc1ccc(S(=O)(=O)c2nc(-c3ccccc3Br)oc2N(C)C)cc1,31.5,13.9,5.6,-0.8,-7.1,.,.
CC(=O)Nc1ccc(NC(=O)C(C)OC(=O)c2ccc(S(=O)(=O)N3CCCCCC3)cc2)cc1 (stereo not given),22.8,.,-10.8,-1.0,0.1,.,.
Cc1nc(C(=O)Nc2ccccc2Cl)cc2c1[nH]c1ccccc12,80.1*,-38.9,6.2,1.1,13.1,57.1*,56.1*
O=c1c(Cl)cc(Cl)nn1-c1ccccc1,54.7*,-27.1,58.7,-1.7,-5.7,27.8,.
CCOC(=O)C1=C(COC(=O)C(C)(C)Oc2ccc(Cl)cc2)NC(=O)NC1C (stereo not given),19.7,.,.,0.9,-6.7,.,.
C/C(=N\NC(=O)c1cc(Br)ccc1O)c1ccccn1,57.5*,48.8,96.0*,-11.2,105.2*,39.1,49.6*
CSCCC(NS(=O)(=O)c1ccc2c(c1)OCCO2)C(=O)N(C)Cc1ccc(C)cc1 (stereo not given),-2.7,9.2,.,-0.1,0.7,.,.
CC(C)Cc1nnc(NC(=O)CCS(=O)(=O)c2ccc(Cl)cc2)s1,31.9,-5.9,-0.8,1.1,-13.1,.,.
COC(=O)C1=C(Nc2ccc(C)cc2)C=C(C)C(C(=O)OC)C1c1cccc(OC)c1 (stereo not given),52.9*,10.2,-0.9,-0.1,10.5,56.9*,62.0*
CC1CCc2c(sc3ncn(CC(=O)N=Nc4c(O)[nH]c5ccccc45)c(=O)c23)C1 (stereo not given),53.4*,28.6,0.7,0.8,10.9,-4.0,.
COc1ccc(Cn2c(C)c(C)c(C#N)c2NC(=O)Nc2cccc(C)c2)cc1,54.1*,-0.8,-6.3,0.2,-5.5,7.0,.
Fc1ccc(Cn2c(-c3cscn3)nc3ccccc32)c(Cl)c1,35.6,40.2,-1.9,0.9,.,.,.
CN(C)CCCNS(=O)(=O)c1ccc(N2CCC(c3ccc(Cl)cc3)=N2)cc1,100.5*,?,112.3*,0.7,11.9,99.5*,2.3
COC(=O)c1cc2sc(Cl)cc2n1Cc1nc(-c2ccccc2)oc1C,34.1,17.1,4.8,1.2,.,.,.
NC(N)=N/N=C/c1ccc2cccc(OCc3ccccc3)c2n1,50.9*,-20.9,38.4,0.1,30.1,60.0*,81.2*
COCc1cc(C)nc(OCC(=O)N/N=C/c2ccc(-c3cc([N+](=O)[O-])ccc3Cl)o2)c1C#N,68.9*,10.3,8.8,1.2,12.0,-4.2,.
COCCNC(=O)Cc1c(C)c2c(cc(C)c3c(C(C)(C)C)coc32)oc1=O,66.8*,-115.5,69.1,1.4,28.9,44.5*,64.1*
Cc1cccc(NC(=S)N=Nc2c(O)[nH]c3ccccc23)c1,53.7*,53.3,6.9,0.2,47.8,38.0,56.6*
COCC(=O)N(C)C[C@H]1N[C@@](C)(C(=O)OC)[C@H]2C(=O)N(C)C(=O)[C@@H]12,-1.0,.,.,.,.,.,.
Cc1ccsc1C(=O)NC1CCCN(Cc2ccc(Cl)cc2)C1 (stereo not given),-10.5,-6.3,-0.2,-0.4,3.0,.,.
Cc1ccc(Sc2ccc(C(=O)N3CCOCC3)cc2[N+](=O)[O-])cc1,11.3,13.4,28.7,1.8,0.2,.,.
CCn1c2ccccc2c2cc(/C=N/n3c(C)nnc3C)ccc21,59.8*,7.2,.,0.6,.,-6.8,.
COC(=O)c1csc(S(=O)(=O)N2CCOCC2)c1OC,34.7,-3.7,-14.8,1.3,0.4,.,.
CC(C(=O)N(C)Cc1cccc(F)c1)N1CCN(S(=O)(=O)c2ccc3c(c2)OCCCO3)CC1 (stereo not given),11.1,.,.,.,.,.,.
SMILES,Mdm2 MdmX PPI,aSyn 5UTR inh,CSC inhib,Bfl-1 A1 inh,Beta cell apopt,Mdm2-MdmX conf,Full FLuc ctr
CCN1CCN(C(=O)CN2C(=O)c3ccccc3S2(=O)=O)CC1,9.4,-3.1,-12.8,0.0,-4.6,.,.
O=C(CCN1C(=O)/C(=C/c2ccccc2Cl)SC1=S)NNC(=O)c1ccccc1O,11.0,12.6,11.3,0.0,0.5,.,.
O=c1oc(C2(O)CCCCC2)cc2ccc(-c3ccc4[nH]ccc4c3)cc12,81.5*,.,.,-9.3,3.4,61.0*,41.2*
Cc1ccc(N(CC(=O)NCCc2ccccc2)C(=O)CCC(=O)Nc2cc(C)ccn2)cc1,21.0,9.6,-12.8,0.5,3.8,.,.
CCn1c(SCC(=O)Nc2nncs2)nnc1C(C)NC(=O)c1ccccc1Br (stereo not given),14.7,-0.6,-3.3,0.4,-2.6,.,.
COc1ccc2oc(=Nc3ccccc3)c(-c3nc4ccccc4[nH]3)cc2c1,87.7*,-50.8,37.6,-4.9,25.5,-83.8,.
COc1ccc(Nc2nc(-c3sc(C)nc3C)cs2)cc1,50.4*,39.1,63.9,-0.7,36.0,45.0*,61.4*
CCCOc1ccc2c(c1)C(=NN=C(N)N)c1cc(OCCC)ccc1-2,95.8*,-45.8,111.6*,0.2,7.7,33.9,.
Cc1nc(N)nc(N)c1CCCc1ccc(Cl)c(Cl)c1,68.0*,91.8*,66.3,-0.4,5.1,56.9*,49.6*
COc1cc2cc(-c3ccc(OC)c(OC)c3C)nc(N)c2cc1OC,93.5*,95.5*,62.7,1.5,-10.8,70.5*,61.6*
CC1CCCC(NCC(O)COC(c2ccc(F)cc2)c2ccc(F)cc2)C1C (stereo not given),97.8*,32.8,79.8*,0.1,44.5,77.5*,48.8*
C=CCn1c(SCC(=O)Nc2ccc(F)cc2F)nc2c([nH]c3ccccc32)c1=O,64.6*,6.2,-14.8,0.0,-2.1,51.9*,26.8
COc1ccc2cc(/C=C/C(=O)N3CCN(CC(=O)N4CCCCCC4)CC3)ccc2c1,-19.7,-27.4,3.2,0.2,-2.1,.,.
Cc1ncc(CN2CCCC(C(=O)Nc3ccc(-c4cccc(F)c4)cc3)C2)n1C (stereo not given),48.6,-39.2,-8.1,1.0,-10.9,.,.
CC(=O)Nc1ccc(C(=O)NC2CCSc3ccccc32)cc1 (stereo not given),-9.6,-8.8,3.3,0.5,-1.1,.,.
COc1ccc(-c2sc3ccc(OC)cc3c2-c2ccc(OC)nc2)cc1,4.1,.,44.7,0.5,3.9,.,.
CC1CCCC(NC(=O)CSc2ccc(F)cc2)C1C (stereo not given),25.1,-13.3,-11.6,-0.6,3.0,.,.
COc1ccc(N/N=C(/C#N)S(=O)(=O)c2nsc(C)c2C#N)cc1,-2.3,8.7,2.7,-1.3,-1.7,.,.
COc1cc(C#Cc2c(-c3cncn3C)n(C)c3ccc(-c4ccc(OC)nc4)cc23)cc(OC)c1,68.8*,.,84.2*,0.9,17.6,36.1,58.0*
C=CCc1cccc(/C=N/NC(=O)CNc2ccccc2OC)c1O,69.2*,22.7,34.1,0.4,-3.1,55.0*,28.3
